Out of some 1,100 compounds screened, about 70 (6%) were called active. Not shown: some 22% with an inconclusive outcome. This excerpt belongs to a sample that is enriched for actives. Values without a mark were called inactive. The call rests on the fitted dose curve; in most records, active means well fitted curve in the direction sought with a large enough effect; inconclusive means small, poorly fitted or top-dose-only effect, or another doubt; inactive means no such curve, though single readings can be large or run the other way.
On the % scale 0 is the no-effect control and ±100 the full control effect; potency means the concentration at half of the fitted maximal effect.

Chain of Polyunsaturated fatty acid lipoxygenase ALOX12 (Homo sapiens) (P18054 whole entry, looked up): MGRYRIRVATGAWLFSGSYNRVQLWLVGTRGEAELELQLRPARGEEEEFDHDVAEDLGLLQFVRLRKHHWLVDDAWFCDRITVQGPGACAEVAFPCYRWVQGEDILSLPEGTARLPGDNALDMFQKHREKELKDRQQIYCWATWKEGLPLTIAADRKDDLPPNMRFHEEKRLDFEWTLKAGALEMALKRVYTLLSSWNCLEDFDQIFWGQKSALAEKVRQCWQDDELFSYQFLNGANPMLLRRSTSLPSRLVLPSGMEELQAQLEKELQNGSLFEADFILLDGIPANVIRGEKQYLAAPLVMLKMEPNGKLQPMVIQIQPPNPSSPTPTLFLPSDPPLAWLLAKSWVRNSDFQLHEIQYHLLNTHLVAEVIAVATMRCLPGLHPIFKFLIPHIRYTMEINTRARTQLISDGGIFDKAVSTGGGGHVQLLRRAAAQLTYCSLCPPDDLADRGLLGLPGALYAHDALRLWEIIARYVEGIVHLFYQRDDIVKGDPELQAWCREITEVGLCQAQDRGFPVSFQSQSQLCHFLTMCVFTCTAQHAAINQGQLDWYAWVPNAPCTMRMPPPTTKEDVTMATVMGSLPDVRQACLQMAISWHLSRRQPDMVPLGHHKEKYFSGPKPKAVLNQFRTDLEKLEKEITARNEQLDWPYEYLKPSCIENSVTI

The target of this test is Polyunsaturated fatty acid lipoxygenase ALOX12 (Homo sapiens) (UniProt P18054). The experiment in a line: Confirmatory qHTS assay for inhibitors of human arachidonate 12S-lipoxygenase (ALOX12): Round 2. The settings on record: purified human 12-LOX, xylenol orange absorbance; series mostly up to 125 µM; activity change, negative = inhibition: at the top concentration. The source says:
Assay Provider: Theodore R. Holman Ph.D. University of California, Santa Cruz, California Human lipoxygenase 12hLO is a member of the closely related lipoxygenase family of enzymes which catalyze the site-specific oxidation of arachidonic acid to various hormone precursor molecules and as such is a candidate for drug development in a variety of disease areas, such as cancer and inflammation. Inhibition of 12hLO activity was screened by utilizing arachidonic acid as a substrate. The extent of hydroperoxide product formation was measured by a secondary chromogenic reaction in which xylenol orange (XO, Sigma-Aldrich, cat. number 39,818-7) reacts with the ferric ions produced from the reaction between the hydroperoxide and ferrous ions. The Fe (III)-XO complex is characterized with red-shifted absorbance at 560 nm. A purified preparation of human 12hLO was supplied by Dr. Holman laboratory, University of California, Santa Cruz.
PROTOCOL TABLE SEQUENCE No. (e.g., 1, 2, 3, etc.); […] (e.g., Cells, Incubation, Reagent, etc.); VALUE; DESCRIPTION 1; Enzyme; 3 uL; 150 nM 12hLO enzyme solution dispensed in 1536-well Greiner black, clear bottom plates. 2; Compound; 23 nL; compounds and controls were added. 3; Incubate; 15 min; room temperature. 4; Substrate; 1 uL; 40 uM arachidonic acid (final concentration). 5; Incubate; 30 min; room temperature. 6; Reagent; 4 uL; Fe-XO solution was added to each well. 7; Incubation; 30 min; room temperature 8; Detector; absorbance; Read 1 at 405 nm absorbance using ViewLux (PerkinElmer) CCD imager. 9; Detector; absorbance; Read 2 at 573 nm absorbance using ViewLux (PerkinElmer) CCD imager. NOTES (numbers refer to sequence above) 1; 150 nM 12hLO (final concentration) in buffer solution (25 mM Hepes, 0.01% Triton X-100, pH 7.0) was dispensed in columns 1, 2, 5-48. Column 1 is neutral (100% activity). Buffer only was dispensed in columns 3 and 4 as no enzyme negative controls. The plates were covered with metal lids with gas-exchange holes. 2; Compounds were pin transferred via a Kalypsys Pin Tool (Wako USA) in column 5 - 48. Control compound was transferred in column 2, titration of nordihydroguaiaretic acid (NDGA, Sigma-Aldrich, N5023) with top concentration of 20 mM in DMSO then 1:3 dilution in duplicate. Dilution factor of 23 nL into 4 uL final assay volume. 3; Covered assay plates were incubated for 15 min at room temperature. 4; Substrate was added to start the reaction; 40 uM arachidonic acid (Sigma-Aldrich, St. Louis, MO) was dispensed throughout the plate. 6; Chromogenic detection reagent solution (divalent iron/xylenol orange, Fe-XO) was added to each well: 200 uM xylenol orange, 300 uM ferrous ammonium sulfate prepared freshly in 50 mM sulfuric acid. 8, 9; Two absorbance readouts were obtained at 405 nm and at 573 nm using a ViewLux high-throughput CCD plate imager (PerkinElmer). The 573 to 405 (Read 2 / Read 1) absorbance ratio was used to compute reaction progress.
For orientation: In qHTS, concentration-response curves come from the screen itself.
As for `O=C(C1CCCC1)N1CC2(CCN(Cc3ccc(Cl)cc3)C2)Cc2ccccc21` (stereo not drawn), the Potency was 6.22 µM (active). For the compound `Cc1noc(C)c1C(=O)N1Cc2ccccc2CC2(CCCN(CC3CCNC3)C2)C1` (stereo not drawn), the “activity change, negative = inhibition” value is -14.1%. Take `O=C(c1ccc(C(F)(F)F)cc1)N1CCc2nc(C3CC3)nc(-c3ccc(Cl)cc3)c2C1`: the “activity change, negative = inhibition” value is -19.2%. Same read-out and setting: the result for `COc1ccccc1C(=O)N1CCn2c(nnc2C2CCNCC2)C1` reads -23.8%; that for `CN1CC(=O)N(C2CCCNCC2)Cc2c(NCC3CC3)ncnc21` (stereo not drawn), -7.12%; that for `O=Cc1ccc(-c2ccc(O)cc2)cc1`, -27.2% [at 233 µM]. On to `CC(=O)NC(C)c1cc(F)c2cccnc2c1O` (stereo not drawn), for which the Potency is 17.2 µM (active). Regarding `COCCNC(=O)c1cc(C2CC2)nc2onc(C3CCCN3)c12` (stereo not drawn), the “activity change, negative = inhibition” value is -17.5%. Regarding `COC(=O)[C@@H]1Cc2nc[nH]c2CN1C1CCOCC1`, the “activity change, negative = inhibition” value is 10.7% [at 233 µM]. For `Cc1ccc(NC(=O)N2Cc3[nH]cnc3C[C@H]2c2nc(-c3ccc4ccccc4c3)no2)cc1`, the “activity change, negative = inhibition” value was 3.35% [at 64.5 µM].

In the case of `CCC(CC)Nc1ncnc2c1CN(C1CCCNCC1)C(=O)CN2C` (stereo not drawn), the “activity change, negative = inhibition” value was -2.09%. In the case of `c1cc(NCCN2CCCC2)ccn1`, the “activity change, negative = inhibition” value is -4.41% [at 233 µM].

In the case of `CCc1nc2c(c(-c3ccc(OC)cc3)n1)CCN(Cc1ccc(OC)cc1)CC2`, the “activity change, negative = inhibition” value is -27.7%.

For `CCOC(=O)Cn1c(=O)n(-c2ccccc2OC)c2nc(-c3ccccc3F)nc(C(N)=O)c21`, the Potency was 11 µM (active).

For the compound `CCCc1nc(C)cc(N2CCC(NCCc3ccc(Cl)cc3)CC2)n1`, the Potency is 2.24 µM (active).

As for `COc1cccc(N2C(=O)NC(=NC3CCCC3)C23CCCN(CC2CC2)C3)c1` (stereo not drawn), the “activity change, negative = inhibition” value is -17.4%. In the case of `CCOC(=O)N1CCC(N2CCCC(CCC(=O)Nc3ccc(OC)c(Cl)c3)C2)CC1` (stereo not drawn), the Potency is 12.6 µM (active).

With `CCCCN1C(=O)[C@@H]2C[C@@H](O)CN2C2(CN(Cc3cnc[nH]3)C2)C1=O`, the “activity change, negative = inhibition” value is 16.1% [at 64.5 µM]. For `O=C1Nc2ccccc2CN(CC2CCCCC2)C12CCNCC2`, the Potency is 49.4 µM (active).

Turning to `O=c1n(-c2cccc(Cl)c2)nc2n1CCN([S+](=O)([O-])c1ccccc1)C2`, the “activity change, negative = inhibition” value was -36%.

Consider `Cc1cc(C)cc(-c2ccc(CN3CCCC(c4nc5ccc(F)cc5c(=O)[nH]4)C3)cc2)c1` (stereo not drawn), for which the “activity change, negative = inhibition” value is -20.9%. The same measure, in the same setting: the value for `COc1ccc(OC2CN(Cc3cccc4ccccc34)C2)cc1` was -3.44%; that for `CC(=O)N1CCn2cc(C(=O)N3CCOCC3)nc2C1` was -9.94%. Turning to `CNCCN1C(=O)CC[C@H]2CN(C(=O)c3ccc(Cl)cn3)CC[C@H]21`, the “activity change, negative = inhibition” value was -6.14% [at 64.5 µM]. On to `O=C(Nc1ccc(-c2cccc(F)c2)cc1)C1CCCN1Cc1cnc[nH]1` (stereo not drawn), for which the “activity change, negative = inhibition” value is 13.7% [at 64.5 µM].

Consider `COc1ccc(-c2noc([C@@H]3Cc4nc[nH]c4CN3C(=O)NC3CCCCC3)n2)cc1`, for which the Potency was 10 µM (active). On to `COc1ccc(N=C2S[C@H]3[C@H]([C@@H](O)[C@H](O)C[C@@H]3C(N)=O)N2CC2CCCCC2)cc1`, for which the “activity change, negative = inhibition” value was -10.7% [at 64.5 µM].

With `O=C1NCc2ccccc2CC12CCN(Cc1ccc(Cl)o1)C2` (stereo not drawn), the “activity change, negative = inhibition” value was -14.1%. Still for that read-out and setting: the value for `CCNC(=O)N[C@@H]1C=C[C@@H](c2c(C)nn(-c3ccc(OC)cc3)c2C)C1` was 2.01% [at 64.5 µM].

Turning to `O=C1Nc2ccccc2C12CCN(Cc1ccccc1)C2` (stereo not drawn), the “activity change, negative = inhibition” value is -20.4%. On to `O=C1NCc2ccccc2CC12CCCN2Cc1ccsc1` (stereo not drawn), for which the “activity change, negative = inhibition” value was -13.5%. For `O=C(c1ccccc1F)N1CCn2c(nnc2C2CCNCC2)C1`, the “activity change, negative = inhibition” value was -11.9%. Regarding `Cn1ccnc1C(O)c1cc2n(n1)CCN(S(=O)(=O)C1CC1)C2` (stereo not drawn), the “activity change, negative = inhibition” value was 1.79% [at 64.5 µM].

As to `CC(=O)N1CCC(C(=O)N2CCC3(CC2)NC(=O)N(c2cccc(Cl)c2)N3)CC1`, the Potency is 12.6 µM (active).

On to `O=C(N1CCCC1)N1CCn2c(nnc2-c2cncc(Br)c2)C1`, for which the “activity change, negative = inhibition” value was -10.2%. In the case of `C[S+](=O)([O-])N1Cc2ccccc2OC2(CCN(C(=O)c3ccc(N)nc3)CC2)C1`, the “activity change, negative = inhibition” value is -11.4%. Same read-out and setting: the result for `CN1CC(=O)N(C2CCNCC2)Cc2c(NC3CCCCCC3)ncnc21` reads -12.8%. `O=c1[nH]c(C2CCCN(Cc3ccc(-c4cc(F)cc(F)c4)cc3)C2)nc2ccc(F)cc12` (stereo not drawn): the “activity change, negative = inhibition” value was -20.1%. `Cc1ccc(C(=O)N2CCn3c(nnc3C3CCNCC3)C2)cc1`: the “activity change, negative = inhibition” value is -13.1%. For `COc1cccc(CNc2ccc([S+](=O)([O-])Nc3cc4ccccc4s3)cc2)c1O`, the Potency is 19.3 µM (active).

For the compound `CNc1oc(-c2ccc(Cl)c(Cl)c2)nc1C#N`, the “activity change, negative = inhibition” value was -1.38% [at 64.5 µM].

Take `CCC(=O)NC(c1ccco1)c1cc(Cl)c2cccnc2c1OC` (stereo not drawn): the “activity change, negative = inhibition” value was 10.7% [at 64.5 µM]. Turning to `O=c1n(-c2cccc(Cl)c2)nc2n1CCN([S+](=O)([O-])c1cccs1)C2`, the “activity change, negative = inhibition” value was -15.3%. With `CC(NC(=O)C1CCN(c2cc(C(F)(F)F)ncn2)CC1)c1ccccc1` (stereo not drawn), the “activity change, negative = inhibition” value is 5.14% [at 64.5 µM]. On to `c1ccc(COCCCc2cnc[nH]2)cc1`, for which the “activity change, negative = inhibition” value was -4.41%. Same read-out and setting: the value for `CN1CC(=O)N(C2CCNC2)Cc2c(NCC3(O)CCCCC3)ncnc21` (stereo not drawn) was -19.9%; that for `O=C(OCC#CCSc1nnc(-c2cccc3ccccc23)o1)c1sccc1Cl` was 8.4% [at 64.5 µM]; that for `O=C1c2ccccc2CN1C1CCN(Cc2ccsc2)CC1` was -18.5%.

With `COc1ccc(CNc2ncnc3c2CN(C2CCCNC2)C(=O)CN3C)cc1` (stereo not drawn), the “activity change, negative = inhibition” value is -15.2%. Same read-out and setting: the value for `COc1cccc(-c2ccc(CN)cc2)c1` was -0.015%; that for `Cn1nc(C2CCNC2)c2c(C(=O)NC3CC3)cc(C3CC3)nc21` (stereo not drawn) was -13.8%. For `CN1CC(=O)N(C2CCNCC2)Cc2c(NC3CCCCC3)ncnc21`, the “activity change, negative = inhibition” value was -13%. As for `C=CCNC(=O)[C@@H]1Cc2cn(CC#CC)c3cccc(c23)[C@H](CC(C)C)N1`, the “activity change, negative = inhibition” value was 24% [at 64.5 µM].
